According to PubChem BioAssay (NCI):
Compounds without any hit were thinned out: in the full panel of roughly 83,000, 20% have a hit.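 48-hour exposure, single concentration, 96-well plates; percent growth endpoint where 0 means no net growth. Active: below 10.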 Activity calls are given as the source filed them.

These compounds were tested on HL-60(TB) leukemia (assay: NCI-60 one-dose screen, 48 h (100 = growth as untreated, 0 = no growth, -100 = all killed)). Conditions: 10 µM unless noted.

Compound	growth
CC(C)c1[nH]nc2c(NCc3ccc(-c4ccccn4)cc3)nc(SCCN(C)C)nc12	-16.4% (active)
C(=Nc1ccc(-c2ccc(N=Cc3ccccc3)cc2)cc1)c1ccccc1	107% (inactive)
Cn1cc(-c2nc(-c3c[nH]c4ccncc34)cs2)c2cc(F)ccc21	-55.3% (active)
N#Cc1c2c([nH]c(=O)c1C(N)=O)CCCCC2	104% (inactive)
CCO/C=N/C1=C(C#N)C(c2ccc(OC)cc2)c2c(c3ccccc3n(C)c2=O)O1 (stereo not given)	102% (inactive)
OCCCc1ccccc1	99% (inactive)
C#CCOc1ccc2ncnc(NCc3cccc(NC(=O)CCl)c3)c2c1	19.5% [8.25 µM] (inactive)
CC(C)(C)c1ccc(C(=O)Nc2sc3cc(O)ccc3c2C(N)=O)cc1	43.3% (inactive)
C#Cc1cc(C(=O)Nc2ccc(CN3CCN(C)CC3)c(C(F)(F)F)c2)ccc1C	77.8% (inactive)
N#CCCN=Nc1c(O)[nH]c2ccc([N+](=O)[O-])cc12	96.6% (inactive)
Clc1ccc(Nc2nnc(-c3ccc4c(c3)OCO4)o2)cc1	80.1% (inactive)
CC(NC(=O)c1ccccc1)C(=O)Nc1ccccc1 (stereo not given)	107% (inactive)
Cc1cccc(C)c1N1C(c2ccccc2)=NNC12C=CC(=O)c1c(O)cccc12 (stereo not given)	61.2% (inactive)
C/C=C(\C)C(=O)N[C@H]1C(O)C[C@]2(C)C3CC[C@@]4(C)C(CC[C@@H]4C(C)N(C)C)C3CCC2C1O (stereo not given in full)	5.7% (active)
O=[N+]([O-])c1ccc(/C=C/C2(CCl)OCCO2)cc1	76.2% (inactive)
Cc1nc2sc(C(=O)Nc3ccccc3)c(N)c2cc1C(O)c1ccccc1 (stereo not given)	-54% (active)
CC(=O)OCC1OC(OC2C(COC(C)=O)OC(OCCC[S-])C(OC(C)=O)C2OC(C)=O)C(OC(C)=O)C(OC(C)=O)C1OC(C)=O.[Au+].c1ccc(CN2[CH-]N(Cc3ccccc3)C(c3ccccc3)=C2c2ccccc2)cc1 (stereo not given)	13.6% (inactive)
O=C(/C(=C/c1ccccc1)CBr)c1ccccc1	9.09% (active)
CC1=CCC(OC(=O)C(C)(C)CCC(O)(C(=O)OC2(C(C)C)CCC3(C)OC3C2)C(C)C)(C(C)C)CC1 (stereo not given)	-43.1% (active)
O=C(C[N+](=O)[O-])c1ccc(Cl)cc1	104% (inactive)

Compound	growth
CC1(COc2ccc3c(c2)ncn3-c2ccc3cccc(N4CCC(N)CC4)c3n2)COC1	-46.9% (active)
CC(=O)Nc1c(Cl)cc2c(c1Cl)Cc1cc([N+](=O)[O-])ccc1-2	96.3% (inactive)
CN(C)CCCN(c1nc(C(Cl)(Cl)Cl)ns1)c1nc(C(Cl)(Cl)Cl)ns1	24.4% (inactive)
Nc1ccccc1SC1CC(=O)N(c2ccc(I)cc2)C1=O (stereo not given)	65.6% (inactive)
COc1cccc(NC(=O)c2sc3nc(C)c(C(=O)c4ccccc4)cc3c2N)c1	93.5% (inactive)
CC1(C)CC[C@]2(CO)CC[C@]3(C)C(=CC[C@@H]4[C@@]5(C)CC[C@H](NCO)C(C)(C)[C@@H]5CC[C@]43C)[C@@H]2C1	-60.5% (active)
Nc1nc(SCc2ccccc2)c2ncn(C3CCCC3)c2n1	75.2% (inactive)
CCn1c2ccccc2c2cc(C(O)c3cccc4ncccc34)ccc21 (stereo not given)	10.5% (inactive)
CC(C)(C)OC(=O)N1CCc2c(sc3ncnc(N/N=C/c4ccc(Br)cc4)c23)C1	83.1% (inactive)
C=C(C)[C@@H]1CC[C@]2(C)CC[C@]3(C)[C@H](CC[C@@H]4[C@@]5(C)CCCNC(C)(C)[C@@H]5CC[C@]43C)[C@@H]12	35.7% (inactive)
CCOCCNc1ccc(S(=O)(=O)c2ccc(N)cc2)cc1N	107% (inactive)
COc1cc(/C=C2\CCC/C(=C\c3cc(CN4CCOCC4)c(O)c(OC)c3)C2=O)cc(CN2CCOCC2)c1O	4.24% (active)
CCCCCCN=C(N)CCCCCCCCCCC(N)=NCCCCCC	55.1% (inactive)
COc1ccc(/C=C2\C=C(c3ccccc3)N(CCc3ccccc3)C2=O)cc1OC	19.6% (inactive)
CCOC(=O)c1c(C)nc2c(c1N)CC(=O)N2Cc1cc(OC)c(OC)c(OC)c1	18.8% (inactive)
N#CC1=C(N)Oc2c(ccc3ccccc23)C1c1ccccc1 (stereo not given)	-22.3% (active)
CNC1=C([N+](=O)[O-])C(c2ccc(OC)cc2)C(C#N)=C(c2ccc[nH]2)O1 (stereo not given)	93.9% (inactive)
NC1=C(c2nn[nH]n2)C(c2ccccc2Cl)c2ccc3ccccc3c2O1 (stereo not given)	54.3% (inactive)
c1ccc2c(c1)nc(CN1CCOCC1)n1cc(N3CCCC3)nc21	83.4% (inactive)
O=C(O)c1ccc2c(c1)nc(Nc1cccc(Cl)c1)c1ccncc12	-28.6% (active)
